Calls of active or inactive are those of the source. Rule for the calls: active = hit-call score of the fitted dose curve at least 0.9, where 1 is the maximum; inactive = score below 0.9.
Experiments:
[1] = APR_HepG2_CellCycleArrest_1hr: Apredica 1-hour HepG2 Assay for Cell Cycle Arrest (AID 2282666); conditions: high-content imaging, actives raise or lower the signal
Procedure, shortened: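 Cell cycle arrest scored from nuclear DNA content (Hoechst 33342) using high-content imaging of fixed HepG2 cells after 1 h treatment across 0.39–200 uM, in duplicate. Gain or loss fitted relative to 0.5% DMSO.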

[2] = APR_HepG2_NuclearSize_1hr: Apredica 1-hour HepG2 Assay for Nuclear Size (AID 2282670); conditions: high-content imaging, actives raise or lower the signal
Procedure, shortened: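 Nuclear size measured by high-content imaging of Hoechst 33342 nuclear stain after formaldehyde fixation; human HepG2 line exposed 1 hr to compounds at 0.39–200 uM in 0.5% DMSO, with bidirectional curve fitting relative to DMSO.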

[3] = APR_HepG2_MitoticArrest_1hr: Apredica 1-hour HepG2 Assay for Mitotic Arrest (AID 2282672); conditions: high-content imaging, actives raise or lower the signal
Procedure, shortened: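 Ten-point concentration series (0.39 to 200 uM, duplicates, 0.5% v/v DMSO) applied to human HepG2 liver cells for 1 hr. High-content imaging of phospho-histone H3 and Hoechst-stained nuclei after fixation and permeabilization; DMSO-normalised bidirectional fit.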

[4] = APR_HepG2_MitoMass_1hr: Apredica 1-hour HepG2 Assay for Mitochondrial Mass (AID 2282674); conditions: high-content imaging, actives raise or lower the signal
Procedure, shortened: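 Mitochondrial mass is taken from MitoTracker Red CMXRos (250 nM, 30 min, pre-fixation) fluorescence imaged at 20x in HepG2 cells. Exposure lasted 1 hr across ten concentrations, 0.39 to 200 uM, 0.5% DMSO; DMSO baseline, bidirectional fitting.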

[5] = APR_HepG2_CellCycleArrest_24hr: Apredica 24-hour HepG2 Assay for Cell Cycle Arrest (AID 2282905); conditions: imaging, actives raise or lower the signal;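 note: cell cycle arrest scored as ratio of 2N to 4N nuclear DNA content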
Procedure, shortened: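 Step one: dose HepG2 with test compounds, 0.39–200 uM, 0.5% DMSO, 24 hr. Step two: fix, permeabilize, stain nuclei with Hoechst 33342. Step three: image six fields per well at 20x, quantify DNA content, fit bidirectionally relative to DMSO.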

[6] = APR_HepG2_MicrotubuleCSK_1hr: Apredica 1-hour HepG2 Assay for Microtubule CSK Stabilty (AID 2282669); conditions: HepG2 microtubule cytoskeleton imaging, actives raise or lower the signal
Procedure, shortened: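 Alpha-tubulin immunofluorescence, imaged by automated high-content microscopy with Hoechst nuclear segmentation, measured cytoskeletal change after 1 h dosing of HepG2 at 0.39–200 uM in 0.5% DMSO. Activity fitted in both directions relative to DMSO.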

[7] = APR_HepG2_CellLoss_1hr: Apredica 1-hour HepG2 Assay for Cell Loss (AID 2282668); conditions: high-content imaging;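 note: curves fitted both ways against DMSO so gain or loss of cells counts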
Procedure, shortened: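 Cell number comes from high-content imaging of Hoechst-labelled nuclei in fixed HepG2 cells. Cells were exposed for 1 h to ten concentrations from 0.39 to 200 uM in 0.5% DMSO. Gain or loss was fitted against DMSO controls.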

[8] = APR_HepG2_p53Act_1hr: Apredica 1-hour HepG2 Assay for p53 Activation (AID 2282671); conditions: high-content imaging, actives raise or lower the signal
Procedure, shortened: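 After 1 h exposure (0.39–200 uM, 0.5% DMSO final, duplicates), fixed HepG2 cells were labelled with anti-p53 antibody plus Hoechst nuclear stain. Fluorescence quantified by automated 20x imaging; changes fitted in both directions against DMSO.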

[9] = APR_HepG2_MitoMembPot_1hr: Apredica 1-hour HepG2 Assay for Mitochondrial Membrane Potential (AID 2282675); conditions: imaging, actives raise or lower the signal
Procedure, shortened: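 Mitochondrial membrane potential read as MitoTracker Red CMXRos intensity by automated imaging of fixed HepG2 cells. Dye at 250 nM for 30 min pre-fixation; compounds 0.39 to 200 uM for 1 hour, duplicate wells, 0.5% DMSO.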

[10] = APR_HepG2_P-H2AX_1hr: Apredica 1-hour HepG2 Assay for H2AX Phosphorylation (AID 2282673); conditions: high-content imaging, actives raise or lower the signal
Procedure, shortened: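 Phospho-H2A.x immunofluorescence (1:200, FITC secondary) plus Hoechst nuclear stain, quantified by high-content imaging in HepG2 after 1 hr compound exposure. Ten concentrations, 0.39 to 200 uM, in duplicate with 0.5% DMSO; fit both directions against DMSO.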

| SMILES | outcome [1] | outcome [2] | outcome [3] | outcome [4] | outcome [5] | outcome [6] | outcome [7] | outcome [8] | outcome [9] | AC50 [5] | outcome [10] |
| --- | --- | --- | --- | --- | --- | --- | --- | --- | --- | --- | --- |
| CNC(=O)ON=C(SC)C(=O)N(C)C | inactive | inactive | inactive | inactive | inactive |  |  |  |  |  |  |
| FC(F)C(F)(F)OCC(Cn1cncn1)c1ccc(Cl)cc1Cl (configuration not stated) | inactive |  |  | inactive | inactive | inactive |  |  |  |  |  |
| CC(C)[C@H](C(=O)O[C@H](C#N)c1cccc(Oc2ccccc2)c1)c1ccc(Cl)cc1 | inactive |  | inactive | inactive | inactive | inactive | inactive |  |  |  |  |
| CCOP(=S)(Oc1cnc(C(C)(C)C)nc1)OC(C)C (configuration not stated) | inactive | inactive |  | inactive |  | inactive |  | inactive | inactive | 152 µM (active) |  |
| COc1ccc(C(=CC(=O)N2CCOCC2)c2ccc(Cl)cc2)cc1OC | inactive |  |  | inactive | inactive |  |  |  |  |  | inactive |
| CN(C)[C@@H]1C(=O)C(C(N)=O)=C(O)[C@@]2(O)C(=O)C3=C(O)c4c(O)cccc4[C@@](C)(O)[C@H]3[C@H](O)[C@@H]12 | inactive |  | inactive | inactive | inactive | inactive |  |  |  |  |  |
| CCOP(=S)(OCC)SCCSCC |  | inactive |  | inactive | inactive | inactive | inactive | inactive | inactive |  | inactive |
| CCC(=O)Nc1ccc(Cl)c(Cl)c1 | inactive |  | inactive | inactive |  |  |  |  | inactive | 79.3 µM (active) |  |
| COc1cccc(C(=O)NN(C(=O)c2cc(C)cc(C)c2)C(C)(C)C)c1C | inactive |  |  | inactive | inactive |  | inactive |  | inactive |  |  |
| C[Si](Cn1cncn1)(c1ccc(F)cc1)c1ccc(F)cc1 | inactive |  |  | inactive | inactive |  | inactive |  | inactive |  |  |
| COP(=O)(OC)OC(Br)C(Cl)(Cl)Br (configuration not stated) | inactive | inactive |  | inactive | inactive |  |  |  | inactive |  |  |
| C#CC(C)(C)NC(=O)c1cc(Cl)cc(Cl)c1 | inactive |  |  | inactive | inactive | inactive |  | inactive | inactive |  |  |
| N#CSCSC#N | inactive |  | inactive | inactive | inactive |  |  |  | inactive |  | inactive |
| CSc1nc(NC(C)C)nc(NC(C)C)n1 | inactive | inactive | inactive | inactive | inactive |  |  | inactive | inactive |  | inactive |
| COP(=O)(NC(C)=O)SC (configuration not stated) | inactive |  |  | inactive | inactive | inactive | inactive |  |  |  |  |
| CCc1cnc(C2=NC(C)(C(C)C)C(=O)N2)c(C(=O)O)c1 (configuration not stated) | inactive |  |  | inactive | inactive |  | inactive |  |  |  | inactive |
| CCOP(=S)(OCC)Oc1cc(C)nc(C(C)C)n1 |  | inactive | inactive | inactive | inactive | inactive | inactive |  |  |  | inactive |
| CCCCOC(=O)c1ccccc1C(=O)O | inactive | inactive | inactive | inactive | inactive | inactive |  |  |  |  |  |
| CCCCSP(=O)(SCCCC)SCCCC | inactive | inactive |  | inactive | inactive | inactive | inactive |  |  |  | inactive |
| COc1cc(OC)nc(Sc2cccc(Cl)c2C(=O)O)n1 | inactive | inactive | inactive | inactive | inactive | inactive | inactive |  | inactive |  | inactive |
| CCCOc1nn(C(=O)NS(=O)(=O)c2ccccc2C(=O)OC)c(=O)n1C | inactive |  |  | inactive | inactive | inactive | inactive |  |  |  | inactive |
| CC[C@H](C)[C@H]1O[C@]2(C=C[C@@H]1C)C[C@@H]1C[C@@H](C/C=C(\C)[C@@H](O[C@H]3C[C@H](OC)[C@@H](O[C@H]4C[C@H](OC)[C@@H](NC)[C@H](C)O4)[C@H](C)O3)[C@@H](C)/C=C/C=C3\CO[C@@H]4[C@H](O)C(C)=C[C@@H](C(=O)O1)[C@]34O)O2 | inactive | inactive |  | inactive | inactive |  |  |  | inactive |  |  |
| CCCCOC(=O)[C@@H](C)Oc1ccc(Oc2ccc(C#N)cc2F)cc1 | inactive | inactive | inactive | inactive |  |  | inactive | inactive |  | 96.9 µM (active) |  |
| CC(C)=CC1C(C(=O)OCN2C(=O)C3=C(CCCC3)C2=O)C1(C)C (configuration not stated) | inactive |  |  | inactive | inactive | inactive | inactive |  |  |  |  |
| CCc1cccc(C)c1N(C(=O)CCl)C(C)COC (configuration not stated) | inactive | inactive |  | inactive | inactive |  |  |  |  |  | inactive |
| CC1(C(=O)Nc2ccc(O)c(Cl)c2Cl)CCCCC1 | inactive |  |  | inactive | inactive |  | inactive | inactive |  |  |  |
| COP(=O)(OC)C(O)C(Cl)(Cl)Cl (configuration not stated) | inactive | inactive |  | inactive |  | inactive |  | inactive | inactive | 164 µM (active) | inactive |
| CNc1cnn(-c2cccc(C(F)(F)F)c2)c(=O)c1Cl | inactive | inactive | inactive | inactive | inactive |  | inactive | inactive |  |  | inactive |
